# Data as given in paper PMC8384837, “Expanding the binding specificity for RNA recognition by a PUF domain”.
# Positions count from the first letter of the chain named.
# Legend:
# Assay in all cases: yeast three-hybrid, YBZ-1, SC-Leu-His + 0.5 mM 3-AT, 4 days
# Conditions in all cases: tags: N-Gal4 AD-HA kept; label: inside an RPR1-promoter hybrid RNA with tandem MS2 sites; ssRNA
# PUM1 PUF domain R8-RYP = PUM1 PUF domain R8-RYP (Homo sapiens, UniProt Q14671 828-1176, N1122R;Q1126P)
# Procedure, shortened: (§1)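 The interaction score is the log change in how often each variant appears, from input to selection. Frequencies came from PCR-amplified, Illumina-sequenced repeat regions of Pumilio-1 PUF domain libraries grown in strain YBZ-1 (LexA–MS2 coat fusion, HIS3 reporter) alongside matching RNA elements. Input plates were SC-Leu and selection plates were SC-Leu-His + 0.5 mM 3-AT, each for four days, and the log2 calculation used a pseudocount of 1 where a variant was absent.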
# PUM1 PUF domain R5-SQG = PUM1 PUF domain R5-SQG (Homo sapiens, UniProt Q14671 828-1176, C1007S;R1008Q;Q1011G)
# Procedure, shortened: as §1
# PUM1 PUF domain R5-GSR = PUM1 PUF domain R5-GSR (Homo sapiens, UniProt Q14671 828-1176, C1007G;R1008S;Q1011R)
# Procedure, shortened: as §1
# PUM1 PUF domain R5-ERF = PUM1 PUF domain R5-ERF (Homo sapiens, UniProt Q14671 828-1176, C1007E;Q1011F)
# Procedure, shortened: as §1
# PUM1 PUF domain R7-RGK = PUM1 PUF domain R7-RGK (Homo sapiens, UniProt Q14671 828-1176, S1079R;N1080G;E1083K)
# Procedure, shortened: as §1
# PUM1 PUF domain R3-TIE = PUM1 PUF domain R3-TIE (Homo sapiens, UniProt Q14671 828-1176, C935T;R936I;Q939E)
# Procedure, shortened: as §1
# PUM1 PUF domain R5-AYF = PUM1 PUF domain R5-AYF (Homo sapiens, UniProt Q14671 828-1176, C1007A;R1008Y;Q1011F)
# Procedure, shortened: as §1
# PUM1 PUF domain R6-IYK = molecular target: T1, PUM1 PUF domain R6-IYK (Homo sapiens, UniProt Q14671 828-1176, N1043I;Q1047K)
# T1 sequence: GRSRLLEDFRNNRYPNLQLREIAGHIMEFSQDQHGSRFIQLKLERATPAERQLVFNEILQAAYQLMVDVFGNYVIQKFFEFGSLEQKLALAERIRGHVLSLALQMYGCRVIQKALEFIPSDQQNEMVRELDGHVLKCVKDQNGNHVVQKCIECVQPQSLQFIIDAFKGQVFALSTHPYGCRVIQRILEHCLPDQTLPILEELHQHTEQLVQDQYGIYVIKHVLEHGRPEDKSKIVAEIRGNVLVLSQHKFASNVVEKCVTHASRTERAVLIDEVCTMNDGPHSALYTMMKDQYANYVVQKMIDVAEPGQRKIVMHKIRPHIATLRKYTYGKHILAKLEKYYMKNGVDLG
# Procedure, shortened: as §1
# PUM1 PUF domain R4-PFY = PUM1 PUF domain R4-PFY (Homo sapiens, UniProt Q14671 828-1176, N971P;H972F;Q975Y)
# Procedure, shortened: as §1
# PUM1 PUF domain R6-GFK = molecular target: T2, PUM1 PUF domain R6-GFK (Homo sapiens, UniProt Q14671 828-1176, N1043G;Y1044F;Q1047K)
# T2 sequence: T1 sequence with I216G, Y217F
# Procedure, shortened: as §1
sequence,measurement,setting,value
GGCUAGAACUAGUGGAUCCCCCGGCGCCCGGCGGCUCGAGCCCGGGUAAGCGUAAAUAGUCUGCAUGCCGCCGGGCGCCAUGCCUGCAGGUCGACUCUAGAAAACAUG,binding signal,PUM1 PUF domain R8-RYP,6.03 log2 enrichment (interaction score)
GGCUAGAACUAGUGGAUCCCCCGGCGCCCGGCGGCUCGAGCCCGGGUAAGUGUUAAUAGUCUGCAUGCCGCCGGGCGCCAUGCCUGCAGGUCGACUCUAGAAAACAUG,binding signal,PUM1 PUF domain R5-SQG,0.27 log2 enrichment (interaction score)
same,binding signal,PUM1 PUF domain R5-GSR,3.01 log2 enrichment (interaction score)
same,binding signal,PUM1 PUF domain R5-ERF,3.92 log2 enrichment (interaction score)
GGCUAGAACUAGUGGAUCCCCCGGCGCCCGGCGGCUCGAGCCCGGGUAAGUGUGAAUAGUCUGCAUGCCGCCGGGCGCCAUGCCUGCAGGUCGACUCUAGAAAACAUG,binding signal,PUM1 PUF domain R5-SQG,3.41 log2 enrichment (interaction score)
GGCUAGAACUAGUGGAUCCCCCGGCGCCCGGCGGCUCGAGCCCGGGUAAGUGUCAAUAGUCUGCAUGCCGCCGGGCGCCAUGCCUGCAGGUCGACUCUAGAAAACAUG,binding signal,PUM1 PUF domain R5-GSR,5.07 log2 enrichment (interaction score)
same,binding signal,PUM1 PUF domain R5-ERF,3.35 log2 enrichment (interaction score)
GGCUAGAACUAGUGGAUCCCCCGGCGCCCGGCGGCUCGAGCCCGGGUAAGUCUAAAUAGUCUGCAUGCCGCCGGGCGCCAUGCCUGCAGGUCGACUCUAGAAAACAUG,binding signal,PUM1 PUF domain R7-RGK,5.3 log2 enrichment (interaction score)
GGCUAGAACUAGUGGAUCCCCCGGCGCCCGGCGGCUCGAGCCCGGGUAAGUGUAAGUAGUCUGCAUGCCGCCGGGCGCCAUGCCUGCAGGUCGACUCUAGAAAACAUG,binding signal,PUM1 PUF domain R3-TIE,4.39 log2 enrichment (interaction score)
GGCUAGAACUAGUGGAUCCCCCGGCGCCCGGCGGCUCGAGCCCGGGUAAGUUUAAAUAGUCUGCAUGCCGCCGGGCGCCAUGCCUGCAGGUCGACUCUAGAAAACAUG,binding signal,PUM1 PUF domain R7-RGK,6.69 log2 enrichment (interaction score)
GGCUAGAACUAGUGGAUCCCCCGGCGCCCGGCGGCUCGAGCCCGGGUAAGUGUAAAUAGUCUGCAUGCCGCCGGGCGCCAUGCCUGCAGGUCGACUCUAGAAAACAUG,binding signal,PUM1 PUF domain R5-AYF,3.62 log2 enrichment (interaction score)
same,binding signal,PUM1 PUF domain R8-RYP,4.32 log2 enrichment (interaction score)
same,binding signal,PUM1 PUF domain R5-GSR,1.75 log2 enrichment (interaction score)
same,binding signal,PUM1 PUF domain R6-IYK,2.06 log2 enrichment (interaction score)
same,binding signal,PUM1 PUF domain R4-PFY,5.35 log2 enrichment (interaction score)
same,binding signal,PUM1 PUF domain R5-ERF,2.71 log2 enrichment (interaction score)
same,binding signal,PUM1 PUF domain R6-GFK,2.55 log2 enrichment (interaction score)
GGCUAGAACUAGUGGAUCCCCCGGCGCCCGGCGGCUCGAGCCCGGGUAAGUGUAUAUAGUCUGCAUGCCGCCGGGCGCCAUGCCUGCAGGUCGACUCUAGAAAACAUG,binding signal,PUM1 PUF domain R4-PFY,3.71 log2 enrichment (interaction score)
